From PubChem BioAssay (Tox21) come the findings set out here.

Assay [1] can be described thus: qHTS assay to identify small molecule agonists of the estrogen related receptor signaling pathway with the pleiotropic PPARgamma coactivator (PGC) (AID 1224823). An outline of the steps:
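Cell-based luciferase assay in the NTP-supplied PGC/ERR line, 2,000 cells/well; 18 h compound exposure at 37 C, luminescence after One-Glo.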
(In general: In qHTS, concentration-response curves come from the screen itself.)

A short description of assay [2]: qHTS assay to identify small molecule antagonists of the estrogen related receptor (ERR) signaling pathway from Tox21 library - cell viability counter screen (AID 1224834). Also: nearly all actives have a fitted effect of over 30% in size. An outline of the steps: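 ERR reporter cells were plated 6 h before compound addition, then exposed to test compounds in DMSO for 17.5 h at 37 C. Viability was read as CellTiter-Fluor fluorescence after a 30-minute incubation at 37 C.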

In assay [3] the target is Luciferin 4-monooxygenase (Photinus pyralis) (UniProt P08659). Description: qHTS assay to identify small molecule inhibitors of firefly luciferase (AID 1224835). Also: nearly all actives have a fitted effect of over 25% in size. Also: potency is read from the fitted curve at half-maximal effect. The gist of the method:
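Quantitative HTS format; KM concentrations of both substrates. Purified P. pyralis FLuc activity quantified from luminescence images.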

Assay [4] can be described thus: qHTS assay to identify small molecule agonists of the constitutive androstane receptor (CAR) signaling pathway - cell viability counter screen (AID 1224836). Also: nearly all actives have a fitted effect of over 45% in size. An outline of the steps: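 Viability read-out: CellTiter-Fluor fluorescence after 23 h compound exposure at 37 C/5% CO2 in double-stable HepG2-CYP2B6-hCAR cells, with PK11195 present at 0.75 uM final; compounds tested in 15-point titration.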

A short description of assay [5]: qHTS assay to identify small molecule antagonists of the constitutive androstane receptor (CAR) signaling pathway - cell viability counter screen (AID 1224837). Also: nearly all actives have a fitted effect of over 45% in size. An outline of the steps: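 HepG2 cells stably expressing hCAR and a CYP2B6-2.2kb reporter were plated and pre-incubated 4 hr at 37 C/5% CO2, then given compounds at 15 concentrations plus 50 nM CITCO (final). After 23 hr, viability was read by CellTiter-Fluor fluorescence.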

Assay [6] deals with Nuclear receptor subfamily 1 group I member 3 (Homo sapiens) (UniProt Q14994). Description: qHTS assay to identify small molecule agonists of the constitutive androstane receptor (CAR) signaling pathway (AID 1224839). Also: nearly all actives have a fitted effect of over 15% in size. Also: potency is read from the fitted curve at half-maximal effect. The gist of the method:
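Luminescence read-out (ONE-Glo, 30 min, room temperature) from double-stable HepG2-CYP2B6-hCAR cells exposed 24 h to 15-point compound series in presence of 0.75 uM PK11195 final.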

The nature of assay [7]: qHTS assay to identify small molecule antagonists of the estrogen related receptor signaling pathway with the pleiotropic PPARgamma coactivator (PGC) from Tox21 10K library - cell viability counter screen (AID 1224840; active = well fitted cell-killing curve with a large enough effect in the repeat runs, not every such curve was filed as active; also: nearly all actives have a fitted effect of over 40% in size). An outline of the steps:
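PGC/ERR cells were seeded at 2,000 cells/well and left 6 hours at 37 C/5% CO2 before pin-tool addition of compounds in DMSO. After 17.5 hours at 37 C, CellTiter-Fluor was added and fluorescence read 30 minutes later.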

The nature of assay [8]: qHTS assay to identify small molecule antagonists of the estrogen related receptor signaling pathway with the pleiotropic PPARgamma coactivator (PGC) from Tox21 10K library (AID 1224841; call rule not given here; also: actives are mostly falling curves and most rising ones were filed inactive; nearly all actives have a fitted effect of over 50% in size). An outline of the steps: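 PGC/ERR reporter cells were seeded at 2,000 cells/well and held 6 hours at 37 C/5% CO2 before pin-tool addition of compounds in DMSO. After 18 hours at 37 C, One-Glo was added and luminescence read after 30 minutes at room temperature.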

The nature of assay [9]: qHTS assay to identify small molecule agonists of the estrogen related receptor signaling pathway with the pleiotropic PPARgamma coactivator (PGC) from Tox21 10K library (AID 1224842). Also: nearly all actives have a fitted effect of over 15% in size. An outline of the steps:
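PGC/ERR reporter cells (NTP line) were seeded 2,000 per well, rested 6 h at 37 C/5% CO2, then pin-dosed with compounds in DMSO for 18 h at 37 C; luciferase read by One-Glo luminescence after 30 min at room temperature.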

Assay [10] addresses Thyrotropin receptor (Homo sapiens) (UniProt P16473). In words: qHTS assay to identify small molecule agonists of the thyroid stimulating hormone receptor (TSHR) signaling pathway (AID 1224843; calls by dose curve; also: nearly all actives have a fitted effect of over 45% in size). The gist of the method:
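TSHR-expressing HEK293 cells (800 per well) were exposed to compounds for 30 min at room temperature. cAMP was then detected by HTRF competition with cAMP-d2 and anti-cAMP cryptate, read after 1 h at room temperature. Fifteen concentrations, triplicate.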

Assay [11] in a line: qHTS assay to identify small molecule agonists of the hypoxia (HIF-1) signaling pathway - cell viability counter screen (AID 1224844; calls by dose curve; also: nearly all actives have a fitted effect of over 50% in size). The gist of the method: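 HRE-bla ME-180 cells in medium with 0.5% dialyzed FBS were preincubated 5 hrs at 37C, exposed to compounds for 17 hrs, then viability was read as CellTiter-Glo luminescence after 30 min at room temperature, in the reporter wells.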

The nature of assay [12]: qHTS assay to identify small molecule agonists of H2AX (AID 1224845; active = well fitted activation curve with a large enough effect in the signal ratio in the repeat runs, not every such curve was filed as active; the % refers to the signal ratio). An outline of the steps: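 Wild-type CHO-K1 cells plated overnight, then exposed 3 hr at 37C to compounds at 15 concentrations (0.76% DMSO). Lysed, then HTRF anti-pH2AX(S139)-cryptate/anti-H2AX-d2 detection after 24 hr at room temperature; emissions 665 and 620 nm.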
Assay [13] in a line: qHTS assay to identify small molecule agonists of the hypoxia (HIF-1) signaling pathway (AID 1224846; active = well fitted activation curve with a large enough effect in the signal ratio in the repeat runs, not every such curve was filed as active; the % refers to the signal ratio). An outline of the steps: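 HRE-bla ME-180 cells (beta-lactamase reporter under hypoxia response element) were plated at 2,000 cells/well in medium with 0.5% dialyzed FBS, rested 5 hrs, then given compounds in DMSO for 17 hrs at 37C, 5% CO2. Reporter induction was read with CCF4-AM FRET substrate.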

A short description of assay [14]: qHTS assay to identify small molecule agonists of H2AX - cell viability counter screen (AID 1224847; calls by dose curve; also: top concentration of the series differs between compounds; nearly all actives have a fitted effect of over 30% in size). The gist of the method: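 CHO-K1 wt, 1000 cells/well, o/n 37C; cpds 15 conc, 3 h 37C, 0.76% DMSO; CellTiter-Glo, 30 min RT, luminescence.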
The nature of assay [15]: qHTS assay to identify small molecule antagonists of the estrogen related receptor (ERR) signaling pathway from Tox21 library (AID 1224848). Also: nearly all actives have a fitted effect of over 50% in size. The gist of the method: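 Cells: ERR line, 2,000/well; 6 h preincubation 37 C/5% CO2. Cpd in DMSO via pin tool; 18 h, 37 C. ONE-Glo, 30 min RT, luminescence.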
The nature of assay [16]: qHTS assay to identify small molecule agonists of the estrogen related receptor (ERR) signaling pathway from Tox21 library (AID 1224849; calls by dose curve; also: nearly all actives have a fitted effect of over 15% in size). To be noted: ERR reporter cell line, ONE-Glo luciferase, 18 h; at 92.4 µM (top of the series) unless noted. An outline of the steps: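 ERR reporter cell line (NTP) seeded, rested 6 h at 37 C/5% CO2, then pinned with Tox21 compounds in DMSO. After 18 h at 37 C, ONE-Glo luciferase luminescence was read following 30 min at room temperature.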

Assay [17] is described as follows: qHTS RealTime-Glo MT Cell Viability Assay in HepG2 cells - 24 hour (AID 1224867). Also: nearly all actives have a fitted effect of over 50% in size. The gist of the method: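 HepG2 suspension premixed with RealTime-Glo reagents is plated at 600 cells per well and left 5 h at 37 C/5% CO2. Compounds in DMSO then go in, and bioluminescence reflecting viable cell number is recorded over 40 h.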
The nature of assay [18]: A CellTox Green Cytotoxicity Assay to monitor cytotoxicity in HEK293 cells - 0 hour (AID 1224869). Also: nearly all actives have a fitted effect of over 50% in size. An outline of the steps:
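HEK293 cells premixed with CellTox Green dye were seeded at 600 cells/well and left 5 h at 37 C/5% CO2 before pin transfer of 23 nL compound in DMSO. Fluorescence from dye bound to dead-cell DNA was read during 40 h treatment.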

For assay [19], the target named is Nuclear receptor subfamily 1 group I member 3 (Homo sapiens) (UniProt Q14994). In words: qHTS assay to identify small molecule antagonists of the constitutive androstane receptor (CAR) signaling pathway (AID 1224838). Also: nearly all actives have a fitted effect of over 40% in size. The gist of the method: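 HepG2 cells stably co-transfected with hCAR and a CYP2B6-2.2kb luciferase reporter were seeded 4 h before compound addition at 15 concentrations. Cells were stimulated with 50 nM CITCO (final) for 24 h at 37 C; luciferase luminescence was then read.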

Assay [20] in a line: qHTS RealTime-Glo MT Cell Viability Assay in HEK293 cells - 32 hour (AID 1224868). The gist of the method:
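Reads taken at 0, 8, 16, 24, 32 and 40 h from the same wells. HEK293 cells (600/well) carried RealTime-Glo reagents from seeding, with compound added after a 5 h settle at 37 C.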

Molecules are shown by their SMILES. Unmarked numbers belong to inactive results. Results filed as inconclusive are left out. Active and inactive are the calls of the source. Unless noted, calls follow the shape of the dose curve; as a rule, active = well fitted curve in the direction sought with a large enough effect in the repeat runs; inconclusive = weak or mixed curves; inactive = no such curve, though single readings can be large; an effect the other way counts as inactive or inconclusive.
% is scaled to controls: 0 for no effect and ±100 for the full control effect.

Thyrotropin receptor (Homo sapiens), sequence (P16473 whole entry, looked up): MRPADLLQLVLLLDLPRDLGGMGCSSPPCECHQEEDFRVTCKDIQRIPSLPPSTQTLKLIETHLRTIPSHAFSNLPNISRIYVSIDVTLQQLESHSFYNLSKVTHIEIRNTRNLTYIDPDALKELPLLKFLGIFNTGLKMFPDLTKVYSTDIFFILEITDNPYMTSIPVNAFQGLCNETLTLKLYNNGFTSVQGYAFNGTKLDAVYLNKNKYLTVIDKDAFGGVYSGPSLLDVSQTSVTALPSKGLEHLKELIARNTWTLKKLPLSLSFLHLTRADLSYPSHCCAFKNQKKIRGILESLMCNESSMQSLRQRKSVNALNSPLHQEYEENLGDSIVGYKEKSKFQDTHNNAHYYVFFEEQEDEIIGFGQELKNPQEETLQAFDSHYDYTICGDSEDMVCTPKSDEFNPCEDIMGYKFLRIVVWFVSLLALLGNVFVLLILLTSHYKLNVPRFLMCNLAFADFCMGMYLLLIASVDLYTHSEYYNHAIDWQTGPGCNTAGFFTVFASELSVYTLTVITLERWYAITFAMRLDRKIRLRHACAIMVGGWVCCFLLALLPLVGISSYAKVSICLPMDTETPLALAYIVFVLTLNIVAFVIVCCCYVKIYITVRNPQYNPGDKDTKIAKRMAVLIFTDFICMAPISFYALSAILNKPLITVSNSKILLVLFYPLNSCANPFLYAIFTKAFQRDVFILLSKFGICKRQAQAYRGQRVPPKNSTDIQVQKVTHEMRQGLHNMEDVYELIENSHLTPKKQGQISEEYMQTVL
Nuclear receptor subfamily 1 group I member 3 (Homo sapiens), sequence (Q14994 whole entry, looked up): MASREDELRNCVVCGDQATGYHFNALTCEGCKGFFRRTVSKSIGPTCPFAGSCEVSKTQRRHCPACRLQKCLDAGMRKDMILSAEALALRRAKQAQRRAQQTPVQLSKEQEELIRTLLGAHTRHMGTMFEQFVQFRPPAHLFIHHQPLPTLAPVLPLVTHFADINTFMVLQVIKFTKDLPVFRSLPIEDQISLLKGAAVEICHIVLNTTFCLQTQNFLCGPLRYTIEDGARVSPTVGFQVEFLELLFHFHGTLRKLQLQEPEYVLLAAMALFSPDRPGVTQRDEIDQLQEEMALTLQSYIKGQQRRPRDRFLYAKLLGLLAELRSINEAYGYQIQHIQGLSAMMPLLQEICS
Luciferin 4-monooxygenase (Photinus pyralis), sequence (P08659 whole entry, looked up): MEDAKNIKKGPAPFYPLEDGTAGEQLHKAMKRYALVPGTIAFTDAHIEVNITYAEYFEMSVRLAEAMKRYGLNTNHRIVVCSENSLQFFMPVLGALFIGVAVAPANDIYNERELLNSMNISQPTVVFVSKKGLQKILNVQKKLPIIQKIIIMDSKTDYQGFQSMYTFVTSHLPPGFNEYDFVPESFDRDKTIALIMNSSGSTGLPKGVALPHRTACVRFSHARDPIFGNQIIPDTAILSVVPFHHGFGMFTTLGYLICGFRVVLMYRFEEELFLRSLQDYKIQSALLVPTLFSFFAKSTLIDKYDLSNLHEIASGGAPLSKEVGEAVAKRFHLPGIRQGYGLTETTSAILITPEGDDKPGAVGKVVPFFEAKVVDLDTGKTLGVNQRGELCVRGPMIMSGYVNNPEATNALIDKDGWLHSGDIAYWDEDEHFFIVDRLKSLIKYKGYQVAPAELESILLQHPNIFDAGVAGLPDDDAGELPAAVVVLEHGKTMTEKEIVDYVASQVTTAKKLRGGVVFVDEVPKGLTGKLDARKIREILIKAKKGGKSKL

Consider `Cn1c(CCCC(=O)O)nc2cc(N(CCCl)CCCl)ccc21`, for which the call in [1], in [12], in assay [13] and in assay [18] was inactive. Further, the Potency result in assay [2], in assay [3], in [4], in [5], in assay [6] and in [7] was “inactive” each time. For the same compound, the Potency entry in assay [8], in [9], in assay [10], in assay [11], in assay [14] and in assay [15] was “inactive” throughout. Further, in assay [17], the Potency entry is “inactive”. Moreover, the activity change, positive = activation in [16] was -8.11% [at 42.5 µM].

As for `c1ccc2c(c1)CCNC2`, the Potency result in [2], in assay [3], in assay [4], in [5], in [19] and in assay [6] was “inactive” throughout. The Potency entry in assay [7], in assay [8], in assay [9], in assay [10], in assay [11] and in assay [14] was “inactive” throughout. The Potency entry in [15] and in assay [17] was “inactive” each time. Further, the call in assay [12], in assay [13] and in assay [18] was inactive. In addition, the activity change, positive = activation in assay [16] was -19.6%.

Take `COc1cccc(C=O)c1`: the Potency result in assay [2], in assay [3], in [4], in assay [5], in assay [19] and in [6] was “inactive” throughout. The Potency entry in assay [7], in assay [8], in assay [9], in [10], in [11] and in assay [14] was “inactive” each time. For the same compound, the Potency result in [15], in assay [17] and in assay [20] was “inactive” each time. The result in assay [12], in [13] and in assay [18] was inactive. In addition, the activity change, positive = activation in assay [16] is 0.51%.

In the case of `CCCN1CCC[C@@H]2Cc3nc(N)ncc3C[C@H]21`, the call in assay [1] and in assay [12] was inactive. The Potency result in [2], in [3], in assay [4], in assay [5], in assay [19] and in assay [6] was “inactive” throughout. In addition, the Potency entry in assay [7], in assay [8], in [9], in assay [10], in [11] and in [14] was “inactive” each time. The Potency entry in assay [15], in assay [17] and in assay [20] was “inactive” throughout. Besides, the activity change, positive = activation in assay [16] is 3.55% [at 42.5 µM].

As to `CCC(=O)c1ccc(Cl)cc1`, the Potency entry in [2], in [3], in assay [4], in assay [5], in [19] and in assay [6] was “inactive” each time. Besides, the Potency result in [7], in assay [8], in [9], in assay [10], in [11] and in [14] was “inactive” in each case. Further, the Potency result in assay [15] and in assay [17] was “inactive” each time. For the same compound, the compound was classed as inactive in [12], in assay [13] and in assay [18]. In assay [16], the activity change, positive = activation was 6.34%.

Consider `CON(C)C(=O)Nc1ccc(Br)c(Cl)c1`, for which the Potency result in assay [2], in [4], in [5], in [19], in [7] and in assay [8] was “inactive” in each case. For the same compound, the Potency entry in assay [9], in [10], in [11], in assay [14], in [15] and in [17] was “inactive” in each case. For the same compound, the Potency is 39.9 µM (active) in assay [3] and 48.6 µM (active) in [6]. Further, the call in assay [12] and in [18] was inactive. Also, the activity change, positive = activation in [16] is 0.491%.
